# Measured values: PubChem BioAssay (NCATS)
# Inconclusive results are not listed. Activity calls are given as the source filed them. The call rests on the fitted dose curve; in most records, active means well fitted cell-killing curve with a large enough effect; inconclusive means small, poorly fitted or top-dose-only effect, or effect the other way; inactive means flat fitted curve, though single readings scatter.
# Test system: HeLa
# Test: Primary qHTS to identify gynecologic anti-cancer compounds using libraries of approved drugs and bioactive compounds (AID 1345084); further: nearly all actives have a fitted effect of over 55% in size
# Conditions: Gynecologic cancer cell panel viability, ATPlite luminescence, 48 h; series mostly up to 57.5 µM; activity change, negative = cytotoxicity: at the top concentration
# Method in brief: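 ATP-based viability (ATPlite), 1,000 cells/well, 16 h pre-incubation, 48 h compound at 37 C, 5% CO2, 15 min RT before read.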
# On the % scale 0 is the no-effect control and ±100 the full control effect.
row,SMILES,"activity change, negative = cytotoxicity"
1,CC(=O)O[C@H](C[C@@H](C)[C@H]1C(=O)[C@H](O)[C@@]2(C)[C@@H]3CCC4C(C)(C)[C@@H](O[C@@H]5OC[C@H](O)[C@H](O)[C@H]5O)CC[C@@]45C[C@@]35CC[C@]12C)[C@@H]1OC1(C)C (some centres undefined),-2.11% [at 25.3 µM] (inactive)
2,CC1OC(OC2C(C)OC(OC3C(OC(=O)/C=C/c4ccc(O)cc4)C(CO)OC(OC4(COC(=O)/C=C/c5ccc(O)cc5)OC(CO)C(O)C4O)C3OC3OCC(O)(CO)C3O)C(O)C2O)C(O)C(O)C1O (centres undefined),-8.01% [at 11.6 µM] (inactive)
3,CC(/C=C/[C@]1(O)[C@@]2(C)CO[C@@]1(C)C[C@@H](O)C2)=C\C(=O)O[C@@H]1O[C@H](CO)[C@@H](O)[C@H](O)[C@H]1O,9.41% [at 25.3 µM] (inactive)
4,C=C1C(=O)OC2CC(C)=C(C(C)CCCO[C@@H]3O[C@H](CO)[C@@H](O)[C@H](O)[C@H]3O)C(O)C12 (some centres undefined),-4.13% [at 25.3 µM] (inactive)
5,O=C(O[C@H]1[C@@H]2C[C@@H]3OC[C@@](O)([C@H]2[C@H](O[C@@H]2O[C@H](CO)[C@@H](O)[C@H](O)[C@H]2O)O3)[C@@H]1O)c1ccccc1,0.456% [at 25.3 µM] (inactive)
6,CC(=O)c1c(C)cc(O)cc1O[C@@H]1O[C@H](CO)[C@@H](O)[C@H](O)[C@H]1O,0.0699% [at 38.5 µM] (inactive)
7,CC1CCC(=O)CC(O)C(O)CC(=O)O1 (centres undefined),-1.24% (inactive)
8,CC1(C)CC2C(O)C3=C(CC(C)(O)C2C1)C(=O)OC3O (centres undefined),-2.54% (inactive)
9,CC[C@H](/C=C/[C@@H](C)[C@H]1CC[C@H]2[C@@H]3CC=C4C[C@@H](O)CC[C@]4(C)[C@H]3CC[C@]12C)C(C)C,-1.7% [at 6.55 µM] (inactive)
